# Assay results as given in PubChem BioAssay AID434970 (Sanford-Burnham Center for Chemical Genomics, 2010).
# Out of some 11,000 compounds screened, about 310 (2.8%) were called active. Cut-off read from the data, not from the text of the source: active = activity change below about -85%; inactive = the rest. Shown is part of a subset that was picked to be rich in actives.
# Tested on: intestinal alkaline phosphatase [Mus musculus]
# Assay: mouse intestinal phosphatase enzyme activation – biochemical, luminescence, single concentration, confirmation (AID 434970)
# Details: purified mouse IAP, CDP-Star luminescence, 30 min, at 10 µM; activation factor: measured here: IAP activation factor, stronger effect = higher value; activity change, negative = activation: stronger effect = lower value
SMILES,activation factor,"activity change, negative = activation"
CC(O)c1cccc(NC(=O)Nc2cccc(NC(=O)Nc3cccc(C(C)O)c3)c2)c1 (stereo not given),1.89,-88.9% (active)
COc1ccc(NC2=C(C(C)=O)C(c3ccc(OC)c(OC)c3)C(C(C)=O)C(C)(O)C2)cc1 (stereo not given),1.08,-7.85% (inactive)
CCc1nnc(NC(=O)C2CCCN2C(=O)Nc2ccccc2OC)s1 (stereo not given),1.12,-12.2% (inactive)
COc1cccc(NC(=O)Nc2ccc3c(c2)CCC3)c1,2.9,-190% (active)
CCn1c2ccccc2c2cc(NC(=O)C3CCN(S(=O)(=O)c4cccs4)CC3)ccc21,1.53,-52.7% (inactive)
COC(=O)C(NC(=O)CCc1c(C)nc2ncnn2c1C)C(C)C (stereo not given),0.949,5.15% (inactive)
CCOC(=O)Cn1c(=O)c(-c2ccccc2NCc2ccccc2)nc2ccccc21,0.764,23.5% (inactive)
C#CCOCCOCCOCCNc1nc(N2CCN(C(=O)CCCCCCCCCCNC(=O)[C@H](CO)n3cc(CCCSC)nn3)CC2)nc(N2CCN(C(=O)CCCCCCCCCCNC(=O)[C@H](CCCN=C(N)N)n3cc(C[C@@H](C)CC)nn3)CC2)n1,5.98,-498% (active)
COc1ccc(C2CC(c3ccccc3Cl)=NN2c2ccc(S(N)(=O)=O)cc2)cc1 (stereo not given),2.18,-118% (active)
Cc1cccc(C2=NN(c3ccccc3)[C@H](CO)[C@H]2c2ccc(F)cc2)c1,1.73,-72.7% (inactive)
CCN(Cc1cc2ccccc2[nH]c1=O)S(=O)(=O)c1ccccc1,1.02,-1.85% (inactive)
O=C(NCc1ccncc1)c1nnc(Cc2c(F)cccc2Cl)o1,0.951,4.9% (inactive)
Cn1c(CNC(=O)Nc2cccc(Cl)c2)nnc1SCc1ccccc1,1.52,-52% (inactive)
O=C(Nc1ccc(Cl)cc1)Nc1ccc(-c2cnco2)cc1,1.34,-34.5% (inactive)
CCOC(=O)/C(C#N)=C\c1ccco1,1.12,-11.7% (inactive)
O=C1C[C@@H]2CCN3C(=O)CCC[C@@H]([C@H]23)[C@@H]1Cc1ccccc1,0.964,3.55% (inactive)
CCOc1cc(/C=N\NC(=O)c2ccc(NC(=O)CC)cc2)ccc1OC(=O)c1ccccc1,1.02,-1.9% (inactive)
CC(C)c1ccc(N(CC(=O)Nc2ccc(S(=O)(=O)N3CCOCC3)cc2)S(C)(=O)=O)cc1,1.12,-12.1% (inactive)

SMILES,activation factor,"activity change, negative = activation"
O=C(C[C@H]1C[C@H](C(=O)N2CCCCC2)[C@@]2(CCc3ccccc3)c3[nH]c4cc(-c5ccco5)ccc4c3CCN2C1=O)NCc1ccco1,1.16,-16.1% (inactive)
O=C(NCCc1ccccc1)c1nc2nc(-c3cccs3)cc(C(F)(F)F)n2n1,0.956,4.4% (inactive)
CSc1nccc(-c2nn(-c3ccc(C)cc3)ccc2=O)n1,1,-0.05% (inactive)
Cc1ccc2c(c1)N(CCC(=O)NCc1cccs1)C(=O)C(C)O2 (stereo not given),1.03,-2.7% (inactive)
CC/C(=N\n1nnnc1Nc1ccccc1)c1ccccc1,1.02,-2.45% (inactive)
COc1ccc(NC(=O)C(=O)NCCN2CCN(C(=O)C(c3ccccc3)c3ccccc3)CC2)cc1,1.05,-5.05% (inactive)
Cc1cc(C)cc(NC(=O)Nc2ccc(-n3ccc(C(F)(F)F)n3)cc2)c1,2.36,-136% (active)
O=C(Nc1ccc(F)cc1)Nc1cccc(Br)c1,1.74,-73.8% (inactive)
CCn1c(CSc2nc3ccccc3[nH]2)nc2cc(C(=O)O)ccc21,0.865,13.6% (inactive)
Cc1csc(NC(=O)Nc2ccc(Cl)cc2)n1,1.11,-11.1% (inactive)
O=S(=O)(Nc1ccc(Cl)c(C(F)(F)F)c1)c1cnc[nH]1,0.887,11.3% (inactive)
COc1ccc(CCNc2nc(-c3ccco3)cc(C(F)(F)F)n2)cc1OC,0.889,11.2% (inactive)
CC1N(O)C(C)(C)C(c2ccccc2)=[N+]1[O-] (stereo not given),1.08,-7.85% (inactive)
O=C(Nc1cnn(Cc2ccccc2)c1)NC12CC3CC(CC(C3)C1)C2,2.05,-105% (active)
Cc1csc(SCc2ccccc2C(=O)O)n1,0.948,5.2% (inactive)
Cc1ccc(NC(=O)Nc2ccc3c(c2)N(C)C(=O)CS3)cc1C,1.92,-91.7% (inactive)
COCC(=O)NC1CC2CCCC(C1)N2Cc1ccccc1 (stereo not given),1.08,-8.2% (inactive)
